Measured values as given in paper PMC4336329 (PLoS ONE, 2015).
The campaign covered roughly 310,000 compounds. About 14,000 (4.5%) showed an effect of 50% or more. Effects have a minus sign here. The sample holds strong results, similar compounds and a random draw of the others, so the mix is not that of the screen.

Biological target: human ether-à-go-go-related gene (hERG) potassium channel (human, UniProt Q12809)
Assay: primary screen, population patch clamp on CHO cells stably expressing hERG; higher = less effect of the substance
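Note: peak tail current of the secondary pulse compared with the same well before compound.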

Sequence of human ether-à-go-go-related gene (hERG) potassium channel (Q12809 whole entry, looked up): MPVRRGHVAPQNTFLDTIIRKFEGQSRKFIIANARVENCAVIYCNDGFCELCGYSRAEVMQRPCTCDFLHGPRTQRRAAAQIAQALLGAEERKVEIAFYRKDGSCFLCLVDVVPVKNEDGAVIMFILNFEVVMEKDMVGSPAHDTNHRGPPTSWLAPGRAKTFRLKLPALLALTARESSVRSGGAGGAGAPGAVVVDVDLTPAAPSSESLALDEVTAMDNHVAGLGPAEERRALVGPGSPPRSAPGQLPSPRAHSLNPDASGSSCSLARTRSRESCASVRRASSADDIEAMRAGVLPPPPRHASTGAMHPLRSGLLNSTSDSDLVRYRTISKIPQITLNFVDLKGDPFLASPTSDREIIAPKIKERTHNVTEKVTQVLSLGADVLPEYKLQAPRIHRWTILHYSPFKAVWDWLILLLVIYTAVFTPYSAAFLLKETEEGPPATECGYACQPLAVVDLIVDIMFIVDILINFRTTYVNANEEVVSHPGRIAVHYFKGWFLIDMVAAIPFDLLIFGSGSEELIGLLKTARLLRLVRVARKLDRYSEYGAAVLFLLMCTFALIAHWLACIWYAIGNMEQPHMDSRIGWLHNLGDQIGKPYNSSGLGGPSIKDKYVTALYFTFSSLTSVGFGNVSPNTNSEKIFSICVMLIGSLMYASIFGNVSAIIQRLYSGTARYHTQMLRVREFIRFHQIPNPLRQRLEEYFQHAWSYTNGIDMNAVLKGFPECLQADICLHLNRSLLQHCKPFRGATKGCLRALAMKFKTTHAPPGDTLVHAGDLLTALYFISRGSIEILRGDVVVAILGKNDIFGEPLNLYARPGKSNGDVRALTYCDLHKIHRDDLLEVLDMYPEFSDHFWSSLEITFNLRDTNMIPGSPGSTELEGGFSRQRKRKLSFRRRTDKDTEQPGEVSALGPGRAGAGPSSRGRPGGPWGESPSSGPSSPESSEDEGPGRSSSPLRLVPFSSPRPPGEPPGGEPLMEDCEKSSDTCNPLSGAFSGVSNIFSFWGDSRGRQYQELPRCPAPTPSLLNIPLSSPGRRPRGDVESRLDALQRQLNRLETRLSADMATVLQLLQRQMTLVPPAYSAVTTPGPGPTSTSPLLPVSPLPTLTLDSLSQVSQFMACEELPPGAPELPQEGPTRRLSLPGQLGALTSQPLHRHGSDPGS

Question: How did the “hERG current change (%, negative = inhibition) at 10uM” value turn out when `CC1CC(C#N)N(N(C)C)C1=C(C#N)C#N` (centres unmarked) was run?
Answer: The value was 11.3%.

Question: For `Cc1nn(Cc2ccc(C(=O)N3N=C(C(F)F)CC3(O)C(F)F)o2)c(C)c1[N+](=O)[O-]` (centres unmarked), which “hERG current change (%, negative = inhibition) at 10uM” value is on record?
Answer: The value was -37.3%.

Question: How did the “hERG current change (%, negative = inhibition) at 10uM” value turn out when `O=C(NCc1ccco1)/C(=C/c1ccccc1)NC(=O)c1ccco1` was run?
Answer: Its value is 4.72%.

Question: With `Cc1cc(C(c2nnnn2Cc2ccccc2)N2CCOCC2)c(C)n1-c1ccc2c(c1)OCO2` (centres unmarked) as the molecule, how does the “hERG current change (%, negative = inhibition) at 10uM” value read?
Answer: The value was -32.1%.

Question: How did the “hERG current change (%, negative = inhibition) at 10uM” value turn out when `O=C(NC1CCCc2c1cnn2-c1ccc(F)cc1F)c1ccccn1` (centres unmarked) was run?
Answer: The value was 1.82%.

Question: For `COc1ccc(C)c2sc(N(CCCN(C)C)C(=O)c3ccc(S(=O)(=O)N(C)C)cc3)nc12.Cl`, which “hERG current change (%, negative = inhibition) at 10uM” value is on record?
Answer: Its value is -61.5%.

Question: `O=C1NC(c2ccccc2)=NC1(NS(=O)(=O)c1ccccc1)C(F)(F)F` (centres unmarked) was tested. Which “hERG current change (%, negative = inhibition) at 10uM” value did it give?
Answer: The value was -3.5%.

Question: For `Cc1ccc(-c2cnc(NCc3cc4c(cc3[N+](=O)[O-])OCO4)n2C)cc1C`, which “hERG current change (%, negative = inhibition) at 10uM” value is on record?
Answer: The value was -48.6%.

Question: `O=C(CN1CCN(S(=O)(=O)c2ccccc2[N+](=O)[O-])CC1)Nc1ccc(N2CCOCC2)cc1` was tested. Which “hERG current change (%, negative = inhibition) at 10uM” value did it give?
Answer: The value was -12.9%.

Question: With `O=S(=O)(c1cccc(C(F)(F)F)c1)N1CCC(CO)(CCCc2ccccc2)CC1` as the molecule, how does the “hERG current change (%, negative = inhibition) at 10uM” value read?
Answer: The value was -6.59%.

Question: With `Nc1c(C(=O)NCCN2CCOCC2)c2nc3ccccc3nc2n1-c1ccccc1` as the molecule, how does the “hERG current change (%, negative = inhibition) at 10uM” value read?
Answer: The value was -52%.

Question: For `CCN(CC)CCN(C(=O)c1ccc(S(=O)(=O)N(CC)c2ccccc2)cc1)c1nc2c(OC)ccc(OC)c2s1.Cl`, which “hERG current change (%, negative = inhibition) at 10uM” value is on record?
Answer: The value was -27%.

Question: How did the “hERG current change (%, negative = inhibition) at 10uM” value turn out when `CC1(C)C(N(O)C(=O)Nc2ccc(Cl)cc2)N(c2ccc(Cl)cc2)C(=O)N1CC(=O)NN` (centres unmarked) was run?
Answer: The value was -14.6%.

Question: How did the “hERG current change (%, negative = inhibition) at 10uM” value turn out when `O=S(=O)(NC(=NC1CCCCC1)c1ccccc1)c1ccccc1` was run?
Answer: The value was -14.7%.

Question: With `CCCc1nc2ccccc2c(C(=O)O)c1CC` as the molecule, how does the “hERG current change (%, negative = inhibition) at 10uM” value read?
Answer: The value was 1.82%.

Question: How did the “hERG current change (%, negative = inhibition) at 10uM” value turn out when `CN(C)CCCN(C(=O)c1ccco1)c1nc2ccc(Cl)cc2s1.Cl` was run?
Answer: Its value is -73.4%.

Question: Which “hERG current change (%, negative = inhibition) at 10uM” value does the source give for `Cc1cc(C)cc(NC(=S)N2CCN(CCO)CC2)c1` here?
Answer: The value was 14.3%.

Question: With `CCN(CC)CCN(C(=O)c1ccc2ccccc2c1)c1nc2cc3c(cc2s1)OCO3.Cl` as the molecule, how does the “hERG current change (%, negative = inhibition) at 10uM” value read?
Answer: The value was -38.6%.

Question: How did the “hERG current change (%, negative = inhibition) at 10uM” value turn out when `Cc1csc(NC(=O)C2CCN(S(=O)(=O)c3cccs3)CC2)n1` was run?
Answer: Its value is -27.3%.

Question: For `CCN1CCN(C(=O)c2ccc(Cl)c(S(=O)(=O)N3CCOCC3)c2)CC1`, which “hERG current change (%, negative = inhibition) at 10uM” value is on record?
Answer: The value was -0.549%.

Question: With `CCOC(=O)c1sc(=NC(=O)c2ccc(OC(C)C)cc2)n(C)c1C` as the molecule, how does the “hERG current change (%, negative = inhibition) at 10uM” value read?
Answer: The value was 10.8%.

Question: Which “hERG current change (%, negative = inhibition) at 10uM” value does the source give for `CC(O)CNc1nc2sc3c(c2c(=O)n1Cc1ccco1)CCCCC3` (centres unmarked) here?
Answer: Its value is 4.61%.

Question: How did the “hERG current change (%, negative = inhibition) at 10uM” value turn out when `CCCC(c1nnnn1CS(=O)(=O)c1ccc(C)cc1)N1CCN(C2CCCC2)CC1.Cl` (centres unmarked) was run?
Answer: The value was -37.5%.

Question: How did the “hERG current change (%, negative = inhibition) at 10uM” value turn out when `Cc1ccc(-c2nnc(SCC(=O)Nc3sc(C)c(C)c3C#N)n2C)cc1` was run?
Answer: Its value is -54.1%.

Question: With `COc1ccc2cc3cc(C(=O)NCc4ccco4)oc3nc2c1` as the molecule, how does the “hERG current change (%, negative = inhibition) at 10uM” value read?
Answer: The value was -9.75%.

Question: `CN(C)S(=O)(=O)c1ccc(C(=O)Nc2nnc(-c3cccs3)o2)cc1` was tested. Which “hERG current change (%, negative = inhibition) at 10uM” value did it give?
Answer: Its value is 31.7%.

Question: With `O=[N+]([O-])c1ccc(C[n+]2cccc3ccc4cccnc4c32)cc1.[Br-]` as the molecule, how does the “hERG current change (%, negative = inhibition) at 10uM” value read?
Answer: The value was -62.6%.

Question: With `Nc1nc2ccccc2n1CCOc1ccc(Br)cc1` as the molecule, how does the “hERG current change (%, negative = inhibition) at 10uM” value read?
Answer: Its value is -61.2%.

Question: With `COc1ccccc1CNC(=O)CSc1nc2ccccc2c(=O)n1CCCN1CCOCC1` as the molecule, how does the “hERG current change (%, negative = inhibition) at 10uM” value read?
Answer: Its value is -56%.

Question: Which “hERG current change (%, negative = inhibition) at 10uM” value does the source give for `O=C1N=C(N2CCCC2C(=O)O)S/C1=C\c1ccco1` (centres unmarked) here?
Answer: The value was 35%.

Question: With `COc1cc(CN2CCN(c3cc(C)ccc3C)CC2)cc([N+](=O)[O-])c1O` as the molecule, how does the “hERG current change (%, negative = inhibition) at 10uM” value read?
Answer: Its value is 7.26%.

Question: With `CCCC(C(=O)Nc1cccc(S(=O)(=O)N2CCCC2)c1)c1ccccc1` (centres unmarked) as the molecule, how does the “hERG current change (%, negative = inhibition) at 10uM” value read?
Answer: The value was -48.2%.

Question: How did the “hERG current change (%, negative = inhibition) at 10uM” value turn out when `COc1ccc(-n2cnc3cc(C(=O)NCC4CCCO4)ccc32)cc1` (centres unmarked) was run?
Answer: The value was -17.9%.

Question: How did the “hERG current change (%, negative = inhibition) at 10uM” value turn out when `O=C(CN1C(=O)C2CC=CCC2C1=O)Nc1nnc(C2CC2)s1` (centres unmarked) was run?
Answer: The value was 6.01%.

Question: With `COc1ccc(-c2cc(C(=O)c3c(N)n(C)c(=O)n(C)c3=O)c3ccccc3n2)cc1` as the molecule, how does the “hERG current change (%, negative = inhibition) at 10uM” value read?
Answer: The value was -15.5%.

Question: For `CN1CCN(c2ccc(NC(=O)COc3ccccc3Cl)cc2)CC1`, which “hERG current change (%, negative = inhibition) at 10uM” value is on record?
Answer: Its value is -29.2%.

Question: `CCc1nc2ccc(C(=O)NCCCN3CCN(c4ccccc4F)CC3)cc2nc1CC` was tested. Which “hERG current change (%, negative = inhibition) at 10uM” value did it give?
Answer: Its value is -49.8%.

Question: For `O=C(c1ccc(Br)o1)N1CCN(CCOc2ccccc2)CC1`, which “hERG current change (%, negative = inhibition) at 10uM” value is on record?
Answer: The value was -54.1%.

Question: For `CC(=O)NCCc1nc2cc(NC(=O)c3ccccc3)ccc2n1C`, which “hERG current change (%, negative = inhibition) at 10uM” value is on record?
Answer: Its value is -25.6%.

Question: With `COc1ccc(CCNC(=O)C2CCN(C(=O)c3ccc([N+](=O)[O-])cc3)CC2)cc1` as the molecule, how does the “hERG current change (%, negative = inhibition) at 10uM” value read?
Answer: Its value is -65.6%.

Question: For `N#Cc1ccc2ccn(CC(=O)NCc3ccccc3)c2c1`, which “hERG current change (%, negative = inhibition) at 10uM” value is on record?
Answer: Its value is -1.22%.

Question: With `CCOC(=O)C1CCCN(c2c(C(=O)c3ccccc3)cnc3ccccc23)C1` (centres unmarked) as the molecule, how does the “hERG current change (%, negative = inhibition) at 10uM” value read?
Answer: The value was -26.5%.

Question: Which “hERG current change (%, negative = inhibition) at 10uM” value does the source give for `Cc1ccccc1S(=O)(=O)N1CC(C(=O)O)=CC[C@H]1c1ccc(Cl)cc1` here?
Answer: The value was 15.8%.

Question: `COc1ccc(CCN2CC(C(=O)NC3CCCCC3)CC2=O)cc1OC` (centres unmarked) was tested. Which “hERG current change (%, negative = inhibition) at 10uM” value did it give?
Answer: The value was 10.2%.
